Holding throughout (type): functional
Assay [1] has as its system Plasmodium falciparum. Put plainly: GSK_TCMDC: Inhibition of Plasmodium falciparum 3D7 in whole red blood cells, using parasite LDH activity as an index of growth. Test compounds present at 2uM.
For assay [2], the system named is Plasmodium falciparum. Kind of assay: GSK_TCMDC: Inhibition of Plasmodium falciparum Dd2 in whole red blood cells, using parasite LDH activity as an index of growth. Test compounds present at 2uM.
Assay [3] concerns HepG2. Kind of assay: GSK_TCMDC: Percent inhibition of human HepG2 cell line. Test compounds present at 10uM.

As for `Br.CC(C)c1ccc(OCCCON2C(=N)N=C(N)NC2(C)C)cc1`, the Inhibition turned out to be 93% in assay [1], 97% in assay [2] and 69% in assay [3].
On the same counts, the results for `COc1ccccc1NC(=O)NC1CCN(CCCCCNC(=O)/C=C/c2ccc(Cl)c(Cl)c2)CC1` are 100%, 15% and 4%.
The corresponding values for `CCNc1cc(C(=O)N[C@@H](Cc2ccccc2)[C@H](O)CNC(C)(C)c2cccc(OC)c2)cc(N2CCCC2=O)c1.O=CO` are 100%, 99% and 0%.
On the same counts, the results for `CCN(CC)CCN(Cc1ccc(-c2ccc(C(F)(F)F)cc2)cc1)C(=O)Cn1cc(CCCCc2cccc(F)c2F)c(=O)c2ccccc21.O=C(O)C(O)C(O)C(=O)O` are 90%, 22% and 18%.
For `CN(Cc1ccncc1)C(Cc1ccccc1)C1CCN(Cc2ccc(O)c(Cl)c2)CC1` (configuration not stated), the Inhibition came out at 96% in assay [1], 97% in assay [2] and 22% in assay [3].
On the same counts, the results for `CO/C(=C\C=C\c1cc2cc(Cl)c(Cl)cc2[nH]1)C(=O)NC1CCN(CCNc2ccccc2)CC1` are 100%, 98% and 60%.
On the same counts, the results for `Cc1[nH]c2ccccc2c1C(=O)C(C)Sc1nnc(-c2ccccc2Br)[nH]1` (configuration not stated) are 100%, 100% and 0%.
As to `CC(C)CN1CCCN(Cc2cccc(NC(=O)c3ccc(Cl)c(Cl)c3)c2)CC1.O=C(O)C(F)(F)F`, the Inhibition amounted to 91% in assay [1], 9% in assay [2] and 10% in assay [3].
On the same counts, the results for `O=C(Nc1cccc(-c2ccc(-c3nc4cc(F)ccc4[nH]3)cc2)c1)Nc1ccc(Cl)c(Cl)c1` are 100%, 49% and 79%.
On the same counts, the results for `c1ccn2c(-c3ncnc(NCc4ccc5c(c4)CCO5)n3)cnc2c1` are 86%, 47% and 12%.
On the same counts, the results for `O=C(Nc1ccc(OC2CCN(Cc3ccccc3)CC2)c(Cl)c1)c1ccco1.O=C(O)C(F)(F)F` are 96%, 96% and 8%.
For the compound `CC(C)CC(=O)N(Cc1ccc(-c2ccc(CNC3Cc4ccccc4C3)cc2)cc1)C1CCNCC1.O=C(O)C(F)(F)F`, the Inhibition stood at 85% in assay [1], 65% in assay [2] and 20% in assay [3].
On the same counts, the results for `Br.CCSc1ccccc1CON1C(=N)N=C(N)NC1(C)C` are 96%, 10% and 62%.
For `COc1ccc(C2C(C(=O)Nc3cc(OC)c(OC)c(OC)c3)c3cc(OC)c(OC)cc3C(=O)N2C)cc1` (configuration not stated), the values for the Inhibition in assay [1], in assay [2] and in assay [3] were 98%, 100% and 9%, respectively.
For `O=C(NCC1CC1)C1CCN(C(c2ccccc2)c2ccc(Cl)c(Cl)c2)CC1` (configuration not stated), the Inhibition in assay [1] stood at 97%; in assay [2], 96%; in assay [3], 7%.
As for `CC[C@H](C)CNC(=O)c1cncc(-c2cccc(CNCCCc3ccccc3)c2)c1.O=C(O)C(F)(F)F`, the results for the Inhibition in assay [1], in assay [2] and in assay [3] were 95%, 0% and 9%, respectively.
On the same counts, the results for `Cc1ccc(OCC2CCN(c3ncc(C(=O)NCCCN4CCCC4=O)cc3Cl)CC2)cc1` are 94%, 71% and 7%.
As for `CC(C)CCCC(C)(C)NC[C@@H](O)[C@H](Cc1ccccc1)NC(=O)c1cccc(CCC2CC2)c1`, the Inhibition in assay [1] was determined as 98%; in assay [2], 52%; in assay [3] it was 100%.
Consider `COc1cc(Nc2ncnc3cc(OC)c(OC)cc23)cc([N+](=O)[O-])c1.Cl`, for which the Inhibition in assay [1] worked out at 97%; in assay [2] it was 6%; in assay [3] it was 8%.
The corresponding values for `COc1ccc2nccc([C@@H](O)CN3CCC(NCCOc4ccncc4)CC3)c2c1.O=C(O)C(=O)O` are 100%, 0% and 11%.
Regarding `COc1cc(OC)cc(-c2nnc(Sc3ccc(C#N)c([N+](=O)[O-])c3)n2C)c1`, the Inhibition is listed as 95% in assay [1], 77% in assay [2] and 1% in assay [3].
The corresponding values for `CCCc1cn2c3c(cc(C(=O)N[C@@H](Cc4ccccc4)[C@H](O)CNC4CCOCC4)cc13)N(CC)S(=O)(=O)CC2.O=CO` are 97%, 98% and 2%.
For the compound `Cc1cccc(NC(=O)NC2CCN(CCCCCNC(=O)/C=C/c3ccc(Cl)c(Cl)c3)CC2)c1`, the results for the Inhibition in assay [1], in assay [2] and in assay [3] were 100%, 21% and 34%, respectively.
On the same counts, the results for `O=C(Nc1ccc(C(=O)Oc2ccc(-c3ccccc3)cc2)cc1)N[C@@H](Cc1ccc(O)cc1)C(=O)NC1CCN(Cc2ccc(O)cc2)C1.O=C(O)C(F)(F)F` (some centres not stated) are 94%, 60% and 0%.
The corresponding values for `CN(C)CCCOc1cc(NC(=O)Nc2ccc(-c3ccncc3)c3ccccc23)ccc1I.Cl` are 100%, 97% and 46%.
On to `CCOC(=O)c1cccc(NC(=O)Nc2cccc(-c3ncc(OCCCN)c4c3nc(-c3nonc3N)n4CC)c2)c1.O=C(O)C(F)(F)F`, for which the Inhibition in assay [1] was 100%; in assay [2], 98%; in assay [3] it was 16%.
For `COc1ccc(CNC(=O)C2Cc3ccccc3CN2Cc2ccc3ccccc3c2)cc1` (configuration not stated), the Inhibition in assay [1] is 96%; in assay [2], 84%; in assay [3] it was 15%.
The corresponding values for `O=S1(=O)NC2(CCN(CCc3ccc(Cl)cc3)CC2)Nc2cc(F)cc(F)c21` are 86%, 5% and 7%.
Take `Cc1nc(C)c(-c2ccc(C(=O)c3ccc(Cl)cc3)cc2)c(O)c1Br`: the Inhibition in assay [1] is on record as 97%; in assay [2], 95%; in assay [3], 10%.

The Inhibition is the drop in the measured response relative to a control, in per cent. Low readings indicate little suppression, high ones strong suppression.

The record behind these values is ChEMBL document CHEMBL1157539, “Thousands of chemical starting points for antimalarial lead identification” (Nature, 2010).
